From PubChem BioAssay AID618 (Sanford-Burnham Center for Chemical Genomics, 2007)
The campaign covered roughly 87,000 compounds. About 540 (0.62%) were called active. How the calls were made is not given here. The entries come from a sample that favours actives as a whole. Measured potencies and affinities stand elsewhere.

Experiment: MT1-MMP gene expression reporter suppression – cell-based, luciferase reporter, luminescence (AID 618);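 further: actives suppress MT1-MMP promoter-driven transcription so potencies describe inhibitors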
Conditions: MT1-MMP promoter luciferase reporter cells

SMILES | outcome
COc1ccc(N=C2SCC(=O)N2c2ccc(OC)cc2)cc1 | inactive
c1ccc(C2=Nn3c(nnc3-c3ccncc3)SC2)cc1 | inactive
Nc1nonc1N1CCCCC1 | inactive
COc1cc(OC)cc(-n2nnnc2SCC(=O)N2CCCC2)c1 | inactive
COc1cccc(-c2noc(-c3cccnc3)n2)c1 | inactive
Cc1cccc(-n2ncc(C#N)c2N)c1 | inactive
COc1nc(-c2ccc(C)cc2)ccc1-c1noc(-c2ccco2)n1 | inactive
CC1CCN(C(=S)c2ccc3c(c2)OCO3)CC1 | inactive
COc1ccc(Nc2nc(C)c3ccccc3n2)cc1 | inactive
CCSc1nnc(-c2ccc(S(=O)(=O)N3CCOCC3)cc2)n1CC1CCCO1 (centres undefined) | inactive
Cc1nnc(SCc2cnc(-c3ccc(C(C)C)cc3)s2)n1C | active
CCC(=O)Nc1cc2c(cc1C(C)=O)OCCO2 | inactive
c1ccc(-c2noc(-c3ccco3)n2)nc1 | inactive
O=C(NCc1ccccc1)C(c1cccnc1)N(Cc1ccco1)C(=O)c1ccccn1 (centres undefined) | inactive
O=C(O)CN1C(=O)Nc2ccc(Br)cc2C1c1ccccc1 (centres undefined) | inactive
O=C(Nc1ccccc1)c1ccc2c(c1)OCCO2 | inactive
CC(C)(C)NC(=O)Nc1ccc2nccnc2c1 | inactive
COC(=O)C1CCN(C(=O)c2ccc(NC(C)=O)cc2)CC1 | inactive
CC(C)(C)c1ccc(OCC(=O)Nc2ccc(-c3nc4cccnc4o3)cc2)cc1 | inactive
Cc1ccc(Cn2c(NCCc3ccccc3)nc3c2c(=O)n(C)c(=O)n3C)cc1 | inactive
COc1ccc(NS(=O)(=O)Cc2ccccc2Cl)cn1 | inactive
O=C(CCn1c(=O)oc2ccccc21)Nc1cccc(Cl)c1 | inactive
COc1cccc(-c2cc(C(=O)N3CCCCCC3)no2)c1 | inactive

SMILES | outcome
O=C(O)CCc1nn2cc(-c3ccccc3)nc2[nH]c1=O | inactive
COC(=O)c1c(O)c2ccccc2[nH]c1=O | inactive
CCn1nc(C(=O)NC2=NCCS2)c2ccccc2c1=O | inactive
CCOC(=O)c1sc2nc3c(cc2c1N)COC(C)(C)C3 | inactive
COc1ccc(NC(=O)c2cccs2)cc1 | inactive
COc1cc(-c2nc(-c3ccccn3)no2)cc(OC)c1OC | inactive
Fc1ccc2[nH]c3c(N4CCN(c5ccccc5)CC4)ncnc3c2c1 | inactive
CCOc1nc(NCCc2ccc(OC)c(OC)c2)nc(N2CCN(c3ccc(OC)cc3)CC2)n1 | inactive
CCN(CC)c1ccc(NC(=O)CCCCCN2C(=O)c3ccccc3C2=O)cc1 | inactive
Cc1cc(C)cc(OCc2nc3ncc(Br)cc3[nH]2)c1 | inactive
Nc1ccc2oc(-c3cccc(Br)c3)nc2c1 | inactive
CCCOc1ccc2nc(NC(=O)OC)[nH]c2c1 | inactive
COCCOC(=O)C1=C(C)NC2=C(C(=O)CCC2)C1c1cc2c(cc1Br)OCO2 (centres undefined) | inactive
COC(=O)N1CC=CC1(C)C(=O)NCC1CC1 (centres undefined) | inactive
O=C(NCCOc1nc(N2CCOCC2)nc(N2CCOCC2)n1)Nc1ccc(Cl)cc1 | inactive
CC(C)(C)c1ccc(C(=O)Nc2cnccn2)cc1 | active
COCCn1c(C)cc(C(=O)CSc2ncn[nH]2)c1C | inactive
COc1ccc(NS(=O)(=O)c2cc(OC)ccc2NC(=O)c2cc(C)oc2C)cc1 | active
N#Cc1nc(-c2ccc(OCc3ccc(Cl)cc3)cc2)oc1N1CCC(C(N)=O)CC1 | inactive
Clc1ccc(-c2nnc(NC3=NCCCCC3)o2)cc1 | active
CCOC(=O)C(C)Oc1cccc2c(=O)n(CC(=O)N3CCc4ccccc43)ccc12 (centres undefined) | inactive
CCN(CC)CCNC(=O)c1sc2nc(-c3ccccc3)cn2c1C | inactive
C/C(N)=C(/C#N)C(=O)COC(=O)COc1ccc(Cl)cc1 | inactive

SMILES | outcome
c1ccc(-c2nnc(-c3ccccn3)nn2)nc1 | inactive
O=C(CCC(=O)c1ccc(F)cc1)Nc1cccnc1 | inactive
COC(=O)c1[nH]c2c(c1C)C(=O)CC(c1cccs1)C2 (centres undefined) | inactive
O=C(COc1ccc(Cl)cc1)NCc1nnc(SCC(=O)NCc2ccc3c(c2)OCO3)o1 | inactive
COc1ccc(C2C(C#N)=C(C)NC3=C2C(=O)c2ccccc23)cc1 (centres undefined) | inactive
O=C(c1cc(-c2ccc(Cl)cc2Cl)on1)N1CCOCC1 | active
CCc1ccc(OCCNC(=O)c2ccc(S(=O)(=O)N(C)C)cc2)cc1 | inactive
CCC1=C/C(=C/N(C)c2ccccc2)C(=O)S1 | inactive
c1ccc(-n2nnc3c(N4CCOCC4)ncnc32)cc1 | active
Cc1occc1-c1nc(-c2ccccn2)no1 | inactive
CC(=O)Nc1cc(-c2ccc(Cl)cc2)nn1-c1ccccc1 | inactive
Cc1cc(C(=O)CSc2nc3ccccc3[nH]2)c(C)n1C | inactive
CCSC1=C(C#N)C(c2ccccc2C)CC(=O)N1 (centres undefined) | inactive
COCC(C)n1c(C)cc(C(=O)COC(=O)c2n[nH]c3ccccc23)c1C (centres undefined) | inactive
Cc1[nH]c2ccccc2c1/C=N/n1cnnc1 | inactive
COc1ccccc1NC(=O)N1CCN(c2ccc3nncn3n2)CC1 | inactive
N#CC1=C(N)Oc2cc(O)ccc2C1c1ccccc1 (centres undefined) | inactive
COc1ccccc1OCCSc1nnnn1-c1ccc(C)cc1 | inactive
COc1ccc(OC)c(S(=O)(=O)n2nc(-c3ccccc3)cc2N)c1 | inactive
CC1=CC(C)(C)N(C(=O)CN2C(=O)c3ccccc3C2=O)c2ccccc21 | inactive
COc1ccc(-c2cc(=O)c3ccccc3s2)cc1 | inactive
CCOC(=O)Nc1cccc(Nc2ccccc2)c1 | inactive
Cc1ccc(C(=O)/C=C/Nc2cccc(O)c2)cc1 | active

SMILES | outcome
c1ccc(-c2nnc(-c3ccccc3)o2)cc1 | inactive
Cc1ccc2nc(SCC(=O)Nc3cc(C(F)(F)F)ccc3N3CCOCC3)[nH]c2c1 | active
COC(=O)c1ccccc1NC(=O)CSc1nnc(-c2ccc(C)cc2)o1 | inactive
COc1ccc(CNC(=O)CCCCCn2c(SCC#N)nc3cc4c(cc3c2=O)OCO4)cc1 | inactive
CC(=O)N1CCn2c3c(c(=O)c4cc(C)ccc42)CCC31 (centres undefined) | inactive
O=C(OCc1nnc(-c2ccc(Cl)cc2)o1)c1ccc(=O)n(Cc2ccccc2)n1 | inactive
Cc1nc(-c2ccccc2)cs1 | inactive
Cc1ccc2nc(NC(=O)c3ccc(Cl)s3)sc2c1 | inactive
COc1cc(C)c(C(C)C)cc1S(=O)(=O)n1cnc(C)c1 | active
COc1ccc(Cl)cc1S(=O)(=O)N1CCN(C(=O)c2cc(OC)c(OC)c(OC)c2)CC1 | inactive
C=CCNc1nc(-c2ccccc2)nc(-n2ccnc2)n1 | inactive
C=CCNC(=O)C1CCN(c2nc(C)cc(-c3ccccc3)n2)CC1 | inactive
CCN1CCN(C(=O)c2ccc(Cl)c(S(=O)(=O)N3CCOCC3)c2)CC1 | inactive
CCc1c(C)nc2ncnn2c1N1CCCC(C(=O)Nc2ccc(NC(C)=O)cc2)C1 (centres undefined) | inactive
COc1cc(C)c(C(C)C)cc1S(=O)(=O)n1ccnc1 | inactive
Cc1cc(C)c(S(=O)(=O)N2CCC(C(=O)NCc3ccco3)CC2)c(C)c1 | inactive
COc1cc(CN2CCN(S(=O)(=O)c3ccc(F)cc3)CC2)cc(OC)c1OC | inactive
c1ccc2[nH]c(-c3ccnc4ccccc34)nc2c1 | inactive
CCOC(=O)CCc1c(C)n(CC)c2cc(-c3ccccc3OC)nn2c1=O | inactive
O=C(C1CCCN(Cc2ccccc2)C1)N1CCc2ccccc2C1 (centres undefined) | inactive
CCN1CCN(CCNC(=O)CS(=O)(=O)Cc2nc(-c3ccc(C)cc3)oc2C)CC1 | inactive
Cc1cc2ccccc2c(=O)n1CC(=O)Nc1ccc2c(c1)OCCO2 | inactive
c1c2c(cc3sc(N4CCCCC4)nc13)OCO2 | active

SMILES | outcome
O=C(NCC(c1cccs1)N1CCOCC1)c1ccco1 (centres undefined) | inactive
O=C(Nc1nc2ccccc2[nH]1)c1ccc(F)cc1 | active
Fc1ccc(Cn2c(-c3cscn3)nc3ccccc32)c(Cl)c1 | inactive
Cc1ccc2nc(N/N=C\c3ccc([N+](=O)[O-])o3)nc(-c3ccccc3)c2c1 | inactive
CSc1cc(-c2ccccc2)n(Cc2c(Cl)cccc2Cl)c(=O)c1C#N | active
CCn1cc(C(=O)NCc2ccco2)c(=O)c2cc(S(=O)(=O)N3CC(C)CC(C)C3)ccc21 (centres undefined) | inactive
Cc1cccn2cc(-c3ccccc3)nc12 | inactive
COc1ccc(NC(=O)/C(Cl)=C(/Cl)S(=O)Cc2ccccc2)cn1 (centres undefined) | active
COC(=O)c1ccc(Oc2cc(C)nc(SC)n2)cc1 | inactive
COc1cccc(C(=O)Nc2ccc(C(=O)O)cc2)c1 | inactive
COc1ccc(C2C(=O)N(C3CCCCC3)CC(=O)N2Cc2ccc3c(c2)OCO3)cc1 (centres undefined) | inactive
O=C(Nc1ccc(CN2CCOCC2)cc1)c1cc2ccccc2o1 | inactive
c1ccc(-c2noc(-c3cccc4ccccc34)n2)cc1 | inactive
CCOC(=O)N1CCN(C(=O)c2ccc3c(c2)sc2nc(-c4ccccc4)cn23)CC1 | inactive
CN1Cc2cc(C(=O)c3ccccc3O)cnc2NC1=O | inactive
Cn1cccc1Cc1nnc(SCC(=O)N2CCc3ccccc32)n1-c1ccc(F)cc1 | inactive
CC1=CC(C)(C)N(S(=O)(=O)c2ccc(C)cc2)c2ccccc21 | active
Cc1ccc(S(=O)(=O)Nc2cccc3ncccc23)s1 | active
C=CCN1C(=NC(=O)CCCC(=O)O)SC2CS(=O)(=O)CC21 (centres undefined) | inactive
CN(C)CCCN1c2ccccc2Sc2ccc(Cl)cc21 | inactive
CC1CC(C)(C)NC(=O)O1 (centres undefined) | inactive
COc1cccc(C(=O)Nc2ccc(NC(=O)C(C)(C)C)cn2)c1 | active
